# ATXN2 expr inh: Primary qHTS for Inhibitors of ATXN expression | HEK-293 ATXN2-luciferase reporter, luminescence, 24 h | 360,000 tested, 0.72% active | Potency, µM (series often up to 57 µM), for inactives: at the highest dose activity change, negative = inhibition, hits mostly inhibitors; further: on the % scale 0 is the no-effect control and ±100 the full control effect; nearly all actives have a fitted effect of over 55% in size
#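 qHTS (up to 57 uM final) was run with 24 h compound exposure of reporter cells at 37 °C. Each well was multiplexed: SteadyGlo luminescence measured ATXN2-luciferase expression after a fluorogenic Gly-Phe-AFC viability readout (25 uM final).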
# S2 tox: Viability Counterscreen for Primary qHTS for Inhibitors of ATXN expression; S2 cells (HEK-293 line with an ATXN2-luciferase reporter) viability, CellTiter-Fluor protease fluorescence, 24 h; Potency, µM (doses to about 56.7 µM), most hits filed as cytotoxic; 400,000 tested, 0.49% active; AID 651635, 2014; further: nearly all actives have a fitted effect of over 40% in size
# HepG2 tox: qHTS for Inhibitors of TGF-b: Cytotox Counterscreen. HepG2 CAGA-GFP viability, ATP luminescence, 18 h. Potency, µM (doses to about 46.1 µM), inactives show at the highest dose activity change, negative = cytotoxicity, usual class: cytotoxic. 410,000 tested, 0.76% active
#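 CellTiter-Glo luminescence gave cytotoxicity after 18 hours at 37 degrees C. The cells were HepG2 CAGA-GFP in 1% FBS DMEM, stimulated with 500 pg/mL TGF-beta after compound addition. %Activity was normalised to no-cell wells (complete cell-killing) and DMSO (no toxicity), and curves were fitted and classified.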
# TGFb SMAD3 inh: qHTS for Inhibitors of TGF-b; Potency, µM (titrated, usually from 46.1 µM), inactives show top-dose activity, negative = inhibition, usual class: inhibitors; 410,000 tested, 1.2% active; AID 588855, 2011; HepG2 CAGA-GFP TGF-b/SMAD3 reporter, GFP fluorescence, 18 h; TGF-beta stimulated, 500 pg/mL final; further: on the % scale 0 is the no-effect control and ±100 the full control effect; nearly all actives have a fitted effect of over 65% in size
#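 Using HEPG2 CAGA-GFP reporter cells at 1000 cells/well, we pinned test compounds, stimulated with recombinant TGF-beta (500 pg/mL final) and measured total well GFP after 18 h.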
# DT40 TDP1 no CPT: qHTS for Inhibitors of human tyrosyl-DNA phosphodiesterase 1 (TDP1): qHTS in cells in absence of CPT; AID 686978, 2013; DT40 Tdp1-/- hTDP1 cells, no CPT, ATP luminescence, 48 h; Potency, µM (series often up to 46.2 µM), for inactives: at the highest dose activity change, negative = growth inhibition, actives largely listed as inhibitors; 420,000 tested, 15% active; further: on the % scale 0 is the no-effect control and ±100 the full control effect; nearly all actives have a fitted effect of over 55% in size
#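 Luminescent ATP content (CellTiter-Glo) served as the growth readout. Knockout chicken DT40 cells expressing human TDP1 were exposed to compounds without camptothecin for a minimum 48 hr at 37 °C.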
# DT40 TDP1 CPT: qHTS for Inhibitors of human tyrosyl-DNA phosphodiesterase 1 (TDP1): qHTS in cells in presence of CPT; chicken DT40 Tdp1-/-;hTDP1 cells + 20 nM CPT, ATP luminescence, 48 h; Potency, µM (doses to about 46.2 µM), inactives show top-dose activity change, negative = growth inhibition, actives largely listed as inhibitors; 420,000 tested, 12% active; further: on the % scale 0 is the no-effect control and ±100 the full control effect; nearly all actives have a fitted effect of over 55% in size
#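 Cell growth measured by CellTiter-Glo luminescence after a minimum 48 h, 37 C compound exposure with 20 nM CPT in Tdp1-knockout DT40 cells stably expressing hTDP1, seeded 400/well; qHTS titration format.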
# Starred values were filed as active, the others as inactive; i = inactive; ? = inconclusive; . = no result given; [ ] = remark or other dose. Rows were chosen to be rich in hits. Some 17% of all compounds tested hit in one or more screens of this group. The call rests on the fitted dose curve; in most records, active means well fitted curve in the direction sought with a large enough effect; inconclusive means small, poorly fitted or top-dose-only effect, or another doubt; inactive means no such curve, though single readings can be large; an effect the other way counts as inactive or inconclusive. Potency means the concentration at half of the fitted maximal effect.
SMILES,ATXN2 expr inh,S2 tox,HepG2 tox,TGFb SMAD3 inh,DT40 TDP1 no CPT,DT40 TDP1 CPT
COc1ccccc1OCCn1c(=S)[nH]c2ccccc21,-5.1%,i,1.6%,-0.9%,?,18.4µM*
CC(C)c1ccc(/C=C/C(=O)n2nnc3ccccc32)cc1,-19.8%,i,-44.4%,9.9%,?,16.4µM*
Cc1cccc(S(=O)(=O)Nc2ccc(-c3ccc4nncn4n3)cc2)c1,-4.8%,?,-4.0%,0.2%,?,?
Cc1sc2nc(COC(=O)c3ccc(N4CCCC4)c([N+](=O)[O-])c3)[nH]c(=O)c2c1C,-2.6%,i,8.6%,0.0%,?,-4.2%
c1cnc2nc(CSc3ncn[nH]3)cn2c1,-24.1%,?,-2.2%,6.8%,-0.9%,-3.2%
COc1ccc(-c2coc3c(C(=O)NCC4CC4)cccc23)c(C)c1,?,?,-22.5%,?,25.9µM*,6.51µM*
Fc1ccc(-c2nc(-c3cccs3)c(-c3cccs3)[nH]2)cc1,.,.,-21.2%,-26.3%,?,?
O=C(Nc1ccccc1C(=O)O)c1cc(S(=O)(=O)Nc2ccccc2)ccc1Cl,0.2%,i,-11.2%,1.5%,?,?
COc1ccc(CCNC(=O)c2cccc(Nc3nc4ccccc4nc3-n3nc(C)cc3C)c2)cc1OC,13.5%,i,57.2%,45.2%,4.61µM*,5.17µM*
CCOc1ccc(NC(=O)CN(C)C(=O)Cc2ccsc2)cc1OCC,-2.5%,i,1.0%,-0.7%,12.9%,-0.7%
O=C1Nc2ccccc2C1(c1ccc(O)cc1)c1ccc(O)cc1,17.7%,i,.,.,.,.
CCOC(=O)c1c(NC(=O)C2c3ccccc3Oc3ccccc32)sc(C)c1C,4.6%,i,-2.8%,-11.8%,20.6µM*,?
CC(=O)C1=C(c2ccc(Br)cc2)C(=O)c2ccccc2C1=O,3.55µM*,7.08µM*,-99.3%,?,1.46µM*,1.3µM*
CCCCCC(=O)N1CC2(CC)CN(C(=O)CCCCC)CC(CC)(C1)C2=O,-21.5%,?,-0.7%,-21.5%,?,16.4µM*
COc1ccc(-c2[nH]ncc2CN2C[C@@H]3CCC[C@H]2C3)c(F)c1,-25.3%,i,1.4%,1.9%,?,3.4%
COc1ccc(-c2ccc3c(c2)S(=O)(=O)c2cccc(C(=O)NC[C@@H]4CCCO4)c2C3=O)cc1OC,-6.9%,i,-0.2%,-1.6%,?,?
COCCNC(=O)c1sc2ncn(CC(=O)Nc3ccc(C)c(Cl)c3)c(=O)c2c1C,.,i,-7.7%,-6.6%,13µM*,?
OC(c1ccccc1)(c1nc(/C=C/c2ccccc2)cs1)C(F)(F)F (centres undefined),-35.8%,i,-113.9%,22.4µM*,-83.9%,?
CC1(C(=O)Nc2cccc3cccnc23)CCN1Cc1ccc(-c2ccccc2)o1 (centres undefined),?,.,-33.8%,-22.5%,18.4µM*,23.1µM*
CC1CCc2c(sc(NC(=O)c3ccc(N4C(=O)CCC4=O)cc3)c2C(N)=O)C1 (centres undefined),-2.9%,i,-10.0%,-0.1%,-0.1%,-1.6%
O=C(NC1CCCCC1)c1ccc(CSc2nc3ccncc3n2Cc2cccc(F)c2)cc1,?,?,-19.6%,?,18.4µM*,?
Cc1cccc(C)c1NC(=O)Nc1cccs1,-11.9%,i,-42.1%,6.4%,18.4µM*,18.4µM*
Nc1ccc(S(=O)(=O)N2CCCc3ccccc32)cc1,4.3%,i,9.3%,12.9%,-25.5%,-9.0%
CC(C)(C)NC(=O)C(c1ccncc1)n1c(=O)c(-c2ccccc2)nc2ccccc21 (centres undefined),.,.,.,.,-8.2%,-6.3%
